Screening results: PubChem, National Center for Advancing Translational Sciences (NCATS)
CBFb-RUNX1 inh: inhibitors of human CBF-beta and RUNX1 interaction. AlphaScreen CBFb-His/RUNX1-biotin binding, biochemical. Potency, µM (titrated, usually from 59.8 µM), actives largely listed as inhibitors. 230,000 tested, under 10 active. AID 1477; active means well fitted curve in the direction sought with a large enough effect; inconclusive means small, poorly fitted or top-dose-only effect, or another doubt; inactive means no such curve, though single readings can be large; an effect the other way counts as inactive or inconclusive
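CBFb-His/RUNX1-biotin, 30 nM each, preincubated 20 min RT; compound 15 min RT; Ni + streptavidin beads 50 ng each, 90 min RT; AlphaScreen read.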
HTT ATP protect: Huntington cell model cytoprotection by ATP luminescence | PC12 HTT-Q103 induced, cytoprotection, ATP luminescence, 40 h | actives 0.14% (n = 230,000) | Potency, µM (highest dose often 56.4 µM), hits mostly activators; active means well fitted curve in the direction sought with a large enough effect; inconclusive means small, poorly fitted or top-dose-only effect, or another doubt; inactive means no such curve, though single readings can be large; an effect the other way counts as inactive or inconclusive; further: nearly all actives have a fitted effect of over 45% in size
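Stable PC12 Q103-GFP cells in serum-supplemented, phenol red-free DMEM; induction by tebufenozide at 100 nM final; compound dose series; cell viability quantified luminescently from ATP.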
HTT aggregate: inhibitors of mutant huntingtin aggregate formation in PC12 cells. Potency, µM (doses to about 46.1 µM), usual class: inhibitors. PC12 HttQ103-GFP aggregates, Acumen cytometry, 40 h. AID 1688. actives 1.1% (n = 220,000); active means well fitted curve in the direction sought with a large enough effect; inconclusive means small, poorly fitted or top-dose-only effect, or another doubt; inactive means no such curve, though single readings can be large; an effect the other way counts as inactive or inconclusive; further: nearly all actives have a fitted effect of over 60% in size
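PC12 cells with ecdysone-inducible HTT exon1 Q103-GFP, induced by 100 nM tebufenozide, given compounds in a concentration series. GFP aggregates (1–25 um, 6 SD above background) counted in lysates by laser-scanning cytometry, 488 nm excitation.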
ALDH1A1 block: inhibitors of human aldehyde dehydrogenase 1A1; Potency, µM (series often up to 75.3 µM), most hits filed as inhibitors; actives 7.3% (n = 220,000); P00352; AID 1030; Purified ALDH1A1, NADH fluorescence, propionaldehyde substrate
Target sequence (P00352 whole entry, looked up): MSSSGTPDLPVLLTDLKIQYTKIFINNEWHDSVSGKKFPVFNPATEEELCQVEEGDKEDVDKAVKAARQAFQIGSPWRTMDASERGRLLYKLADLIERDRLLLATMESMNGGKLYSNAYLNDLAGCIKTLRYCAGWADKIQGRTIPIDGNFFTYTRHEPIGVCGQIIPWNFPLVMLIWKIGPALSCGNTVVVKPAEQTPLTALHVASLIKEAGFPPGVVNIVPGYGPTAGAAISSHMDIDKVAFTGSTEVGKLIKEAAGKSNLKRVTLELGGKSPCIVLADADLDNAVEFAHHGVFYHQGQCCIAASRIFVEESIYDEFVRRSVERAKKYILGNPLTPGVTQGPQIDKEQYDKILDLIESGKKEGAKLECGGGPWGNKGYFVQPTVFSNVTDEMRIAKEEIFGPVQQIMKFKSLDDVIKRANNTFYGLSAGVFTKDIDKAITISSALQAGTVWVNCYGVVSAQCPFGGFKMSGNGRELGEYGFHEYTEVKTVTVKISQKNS
HPGD inh: inhibitors of human 15-hydroxyprostaglandin dehydrogenase (HPGD); P15428; purified HPGD, NADH fluorescence kinetic, PGE2 substrate; Potency, µM, usual class: inhibitors; actives 4.3% (n = 150,000); AID 894
Target sequence (P15428 whole entry, looked up): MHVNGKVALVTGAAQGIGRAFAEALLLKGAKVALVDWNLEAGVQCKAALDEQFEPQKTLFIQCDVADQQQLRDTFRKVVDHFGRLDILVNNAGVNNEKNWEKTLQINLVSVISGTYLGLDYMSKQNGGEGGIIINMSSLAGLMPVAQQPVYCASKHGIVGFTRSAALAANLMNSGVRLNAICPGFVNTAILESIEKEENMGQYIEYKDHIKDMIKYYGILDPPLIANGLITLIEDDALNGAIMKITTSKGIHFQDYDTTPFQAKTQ
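20 nM HPGD preincubated 15 min at room temperature with compound in 50 mM Tris-HCl pH 8, 0.01% Tween 20. Started with 1 mM NAD+ and 30 uM prostaglandin E2; NADH fluorescence (360/450 nm) read 5 times over 30-s intervals, last minus first.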
KDM4E inh: JMJD2E (human) inhibition | B2RXH2 | JMJD2E catalytic domain, FDH-coupled NADH fluorescence (FDH is formaldehyde dehydrogenase) | Potency, µM (titrated, usually from 57.1 µM), usual class: inhibitors | actives 1.6% (n = 230,000) | AID 2147; further: nearly all actives have a fitted effect of over 50% in size
Hits are given with their value; i = inactive; ? = inconclusive; nt = no result shown; [ ] = dose if it differs, or a comment. A selection: hits, their analogues and other compounds. The true share with any hit is near 9.8%. Unless noted, the call rests on the fitted dose curve; in most records, active means well fitted inhibition curve with a large enough effect (not every such curve was filed as active); inconclusive means small, poorly fitted or top-dose-only effect, or another doubt; inactive means no such curve, though single readings can be large or run the other way.

SMILES	CBFb-RUNX1 inh	HTT ATP protect	HTT aggregate	ALDH1A1 block	HPGD inh	KDM4E inh
O=C1NCCN(Cc2ccc(Cl)c(F)c2)C1CC(=O)N1CCCCO1 (centres undefined)	i	i[10 µM]	i[9.22 µM]	25µM	nt	?
O=C(COc1cccc2cccnc12)N/N=C/c1ccccc1O	i	i[10 µM]	i[9.22 µM]	nt	nt	7.9µM
Cn1c(=O)c2ncn(CC(=O)N=Nc3c(O)[nH]c4ccccc34)c2n(C)c1=O	i	i[10 µM]	i	i	nt	i
CCCCc1cc(=O)oc2cc(C)c(CN3CCCC3)c(O)c12	i	i[10 µM]	i	22µM	i	?
CN(C(=O)CCl)C1CCCc2ccccc21 (centres undefined)	i	i	?	0.4µM	nt	i
N#Cc1c2c(c[nH]c1=O)CCN2Cc1ccccc1	i	i[10 µM]	i	i	?	?
COc1ccc(/C=N/NC(N)=S)cc1OC(=O)c1ccccc1	i	i	i	i	25µM	i
Cc1ccc(NC(=O)COC(=O)Cc2csc(-c3ccc(Cl)cc3)n2)cc1C	i	i[10 µM]	i	i	i	i
Cc1ccc(S(=O)(=O)N(C)c2ccc(C(=O)N3CCCCC3)cc2)cc1	i	i	i	i	0.398µM	i
COc1ccc(NS(=O)(=O)c2ccc(Oc3cccc(C(=O)O)c3)cc2)cc1	i	i	i	0.71µM	nt	i
O=Cc1sc(Nc2ccccc2)nc1Cl	i	?	i	i	nt	i
COc1ccc(-c2csc(Nc3ccc(C)cn3)n2)cc1	i	i[10 µM]	i[9.22 µM]	24µM	nt	i
CCC(C)c1ccc(NC(=S)NCc2cccnc2)cc1 (centres undefined)	i	i[10 µM]	i	16µM	?	i
COc1cc2c(=O)n(Cc3ccccc3)c(=O)n(CC(=O)C(C)(C)C)c2cc1OC	i	i[10 µM]	i[9.22 µM]	nt	nt	i
CCCCCN1N=C(C)CC1=O	i	i	i	0.63µM	nt	i
Cc1cccc(Cc2nnc(CCC(=O)NCc3cn4ccccc4n3)o2)c1	i	i[10 µM]	i[9.22 µM]	i	nt	i
CCOC(=O)N1CCN(/[N+]([O-])=N/Oc2ccc([N+](=O)[O-])cc2[N+](=O)[O-])C(C)C1 (centres undefined)	i	nt	nt	nt	nt	nt
COC(=O)c1cc(C(=O)c2cc(Br)ccc2O)coc1=N	i	i	i	i	nt	i
O=C1c2ccccc2C(=O)N1CC1c2ccccc2CCN1C(=O)CN1CCOCC1 (centres undefined)	i	i	i	i	nt	i
COC(=O)c1ccsc1NC(=O)c1cccc(OC)c1	i	i	i	i	nt	?
N#CCCN1CCN(C2=NC(=O)/C(=C\c3cccs3)S2)CC1	?	i[10 µM]	i	25µM	nt	i
CCCc1[nH]nc2c1C(c1cccc(OC)c1)C(C#N)=C(N)O2 (centres undefined)	i	i	i	20µM	i	i
COC(=O)c1ccc2c(=O)n(CC3CCCO3)c(SCC(=O)Nc3ccccc3OC)nc2c1 (centres undefined)	i	i	i	14.1µM	i	i
CC(=O)NCc1ccc(C(=O)CCl)s1	i	i	?	0.141µM	nt	i
N#CC1=C(N)N(c2ccc(F)cc2)C2=C(C1c1ccc(O)cc1)S(=O)(=O)CC2 (centres undefined)	?	i	i	11.2µM	nt	20µM
SMILES	CBFb-RUNX1 inh	HTT ATP protect	HTT aggregate	ALDH1A1 block	HPGD inh	KDM4E inh
CC(C)(C)N1C(=O)[C@H]2[C@H]3[C@H](O)[C@H](O)C/C(=N/OCc4ccccc4)[C@H]3CC[C@@H]2C1=O	i[13.1 µM]	i[10 µM]	nt	i[13.5 µM]	nt	nt
CCN(CC)C(=O)Cn1cc(C(=O)C2CC2)c2ccccc21	i	i[10 µM]	i[9.22 µM]	i	nt	i
O=[N+]([O-])c1cccnc1N1CCCCC1	i	?	i	i	i	i
COC(=O)c1cc(Br)c(=O)n(-c2ccc(F)cc2)c1	i	i	i	i	i	i
CC1=C(C#N)C(c2ccoc2)C(C(=O)OCc2ccccc2)=C(N)S1 (centres undefined)	i	i[10 µM]	i	28µM	i	i
CC(=O)c1ccc(NC(=O)/C(=C\c2ccccc2)NC(=O)c2ccco2)cc1	i	i	i	?	nt	i
O=C(c1csnn1)N1CCC2(CCCN(Cc3ccccc3)C2)CC1	nt	i	nt	i	i	nt
CCOC(=O)c1[nH]nc(-c2c(O)cc(C)cc2O)c1-c1csc(C)n1	i	i[10 µM]	i[9.22 µM]	i	i	i
CNc1ccc(/C=C/C(=O)c2cccc3ccccc23)cc1[N+](=O)[O-]	i	i[10 µM]	i	?	i	i
CCOc1ccccc1NC(=O)CCCN1C(=S)NC(C)(C)CC1C (centres undefined)	i	i[10 µM]	i	i	i	i
C=CCn1c(CNc2ccccc2)nnc1SCC(=O)N/N=C/c1ccc(O)cc1O	i	i	?	i	i	22µM
Nc1nn(-c2ccccc2)c(N)c1N=Nc1ccccc1F	i	i[10 µM]	i	i	13µM	i
CCC(=O)CC(NC(=O)OC)c1ccc(F)cc1 (centres undefined)	i[13.1 µM]	i[10 µM]	nt	i[13.5 µM]	nt	nt
FC(F)(F)c1ccccc1-c1nc(NCCN2CCOCC2)c2ccccc2n1	nt	i	nt	i	nt	nt
CCOC(=O)C1CCCN(C(=O)c2ccc3c(c2)OCO3)C1 (centres undefined)	i	i[10 µM]	i	?	10µM	i
O=C(c1cccc(OC(F)F)c1)N1CCN(c2ncccn2)CC1	i	i	i	i	i	?
CC1(C(=O)OCc2cc(=O)n3cc(Br)ccc3n2)CC1(Cl)Cl (centres undefined)	i	i	i	20µM	nt	i
Cc1ccc(NS(=O)(=O)c2cc(NC(=O)c3ccc4c(c3)NC(=O)CS4)ccc2Cl)c(C)c1	i	i[10 µM]	?	10µM	nt	?
O=C(CCC1CCCCC1)NCc1ccccn1	i	i[0.074 µM]	i	i	32µM	i
COC(CSc1ncnc2c1oc1nc3c(cc12)COC(C)(C)C3)OC	i	i[10 µM]	i[9.22 µM]	3.2µM	nt	?
CC(=O)c1cccc(CN2CCCC(C(=O)c3ccc4c(c3)OCO4)C2)c1 (centres undefined)	i	i[10 µM]	i[9.22 µM]	28µM	nt	?
COc1cccc(-c2ccc3ncnc(NCCN4CCOCC4)c3c2)c1	nt	i	nt	?	nt	nt
O=C(COC(=O)Cn1cnc2ccccc21)Nc1ccc2c(c1)C(=O)c1ccccc1C2=O	i	i[10 µM]	i	0.631µM	i	i
CN(C(=O)c1coc(=O)c2ccccc12)c1ccccc1Cl	i	i	i	i	nt	i
CC(C)(C)NC(=S)NNC(=O)c1ccc2ncccc2c1	i	i[10 µM]	i	?	nt	i
CCCOc1ccc(N2CC(C(=O)Nc3ccccc3C(=O)NC)CC2=O)cc1 (centres undefined)	i	i[10 µM]	i[9.22 µM]	i	nt	i
COc1cccc(SCc2noc(C(=O)NCc3ccccc3)c2C(=O)NCc2ccccc2)c1	i	i[10 µM]	i[9.22 µM]	nt	nt	i
